ST2 inh – IL1RL1 inhibition; AlphaLISA ST2-Fc/biotin-IL-33 interaction, 1 h; inhibition, % for hits at 17 µM; actives 2.3% (n = 78,000); in the data active = inhibition above about 30%
Target sequence (Q01638 whole entry, looked up): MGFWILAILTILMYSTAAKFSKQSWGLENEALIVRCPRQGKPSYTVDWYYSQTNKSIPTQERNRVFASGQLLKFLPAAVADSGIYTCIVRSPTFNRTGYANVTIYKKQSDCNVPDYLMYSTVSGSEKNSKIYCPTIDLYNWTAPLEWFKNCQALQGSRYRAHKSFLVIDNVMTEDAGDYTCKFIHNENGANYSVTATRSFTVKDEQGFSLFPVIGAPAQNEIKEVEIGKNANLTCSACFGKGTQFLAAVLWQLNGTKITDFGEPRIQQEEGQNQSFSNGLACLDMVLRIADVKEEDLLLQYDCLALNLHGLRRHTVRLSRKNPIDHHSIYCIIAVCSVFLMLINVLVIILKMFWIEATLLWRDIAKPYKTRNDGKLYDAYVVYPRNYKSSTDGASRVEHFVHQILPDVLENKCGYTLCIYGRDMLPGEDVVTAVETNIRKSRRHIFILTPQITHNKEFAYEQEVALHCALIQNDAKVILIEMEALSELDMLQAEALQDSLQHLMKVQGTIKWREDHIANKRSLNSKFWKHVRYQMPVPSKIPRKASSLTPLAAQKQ
The depositor's hits bear a star; i = inactive. This excerpt belongs to a sample that is enriched for hits.

SMILES	ST2 inh
COc1ccc(S(=O)(=O)N2CCN(c3nc(C)cc(Nc4ccccc4)n3)CC2)cc1C	34%*
CCN1CCCC1CNS(=O)(=O)c1ccc2c(c1)CCN2C(=O)C1CC1 (stereo not given)	i
CCOC(=O)Cn1c(=O)c2c(nc3n2CCN3c2ccc(C)c(C)c2)n(C)c1=O	i
O=[N+]([O-])c1ccc(NC(c2ccccn2)c2ccc3cccnc3c2O)cc1 (stereo not given)	31%*
CC(C)C(=O)Nc1nnc(N=Cc2ccccc2Cl)s1	i
Cc1ccc(OCC(O)CN2CCN(c3ccc(F)cc3)CC2)c(C)c1 (stereo not given)	i
N#Cc1c(NC(=O)COc2cccc3ccccc23)sc2c1CCCC2	i
COc1ccc(NS(=O)(=O)c2ccc(N=Cc3cc(Br)ccc3O)cc2)nn1	i
O=C1OC(c2ccc(Oc3ccccc3)cc2)=C/C1=C\c1ccco1	54%*
O=c1cc(-c2ccc(O)cc2)oc2ccccc12	i
CCc1ccc(C(=O)c2c[nH]c3ccc(CC)cc3c2=O)cc1	i
O=C(Nc1nc(-c2ccccc2)cs1)c1cc(=O)c2ccccc2o1	i
CS(=O)(=O)NC1CCN(Cc2cccn2-c2ccc(Cl)cn2)CC1	i
Cc1cc(C)c(C#N)c(SCC(=O)c2ccc(F)cc2)n1	i
CCOC(=O)c1c(NC(=O)CCCN2C(=O)c3cccc4cccc(c34)C2=O)sc2c1CCC2	i
Cc1cc(NC(c2cccc([N+](=O)[O-])c2)c2ccc3cccnc3c2O)no1 (stereo not given)	33%*
CCCNC(=O)c1sc2c(Cl)c(OC)ccc2c1Cl	53%*
Cc1ccc2nc(-c3cc(N=Cc4cccc([N+](=O)[O-])c4O)ccc3O)[nH]c2c1	36%*
COc1ccccc1C1CC(c2ccc(Br)cc2)=NN1S(=O)(=O)c1ccccc1 (stereo not given)	i
CCOc1ccc(S(=O)(=O)N=C2C=C(Nc3cccc(C)c3)C(=O)c3ccccc32)cc1	90%*
O=C(O)c1c[nH]c2ccc(S(=O)(=O)Nc3ccc4c(c3)OCCO4)cc2c1=O	i
O=S1(=O)CC2N=C(Nc3ccc(Br)cc3)SC2C1 (stereo not given)	i
Cc1cccc(N=C2NC(=O)c3cccc([N+](=O)[O-])c32)c1	i
Nc1c(C(=O)NCc2ccco2)nnn1Cc1ccccc1	i
COc1ccccc1NS(=O)(=O)c1ccc(NC(C)=O)cc1	i
SMILES	ST2 inh
Oc1ccc(Nc2nc(-c3ccccn3)cs2)cc1	i
Cc1nc(CC(=O)N2CCc3c(cnc(C)c3CNC(=O)/C=C/c3cccs3)C2)cs1	30%*
Cc1cccc(NS(=O)(=O)c2ccc3[nH]c(=O)[nH]c3c2)c1	i
COc1cccc(-n2c(=O)[nH]cc(C(=O)Nc3ccc4c(c3)OCO4)c2=O)c1	i
CC(C)c1ccc(C2C(C#N)=C(N)OC3=C2C(=O)CC(C)(C)C3)cc1 (stereo not given)	i
COc1cc(C2Nc3ccccc3-c3nc4ccccc4n32)cc(OC)c1OC (stereo not given)	i
COc1cc(/C=C2\C(=O)NC(=O)N(c3cccc(C)c3)C2=O)cc(Cl)c1O	i
O=C1CC(c2cccs2)CC2=C1C(c1cccc(F)c1)Nc1ccccc1N2 (stereo not given)	30%*
O=C(CSC1CC(=O)N(c2ccccc2)C1=O)Nc1ccc(Br)cc1 (stereo not given)	i
Clc1ccc(CN2CCN(c3ccccn3)CC2)cc1Cl	i
N#Cc1ccccc1Cn1cc(C=C2C(=O)NC(=O)NC2=O)c2ccccc21	i
Cc1ccc(-n2c(C)nc3c(cnn3-c3ccc(F)cc3)c2=O)cc1	i
CCCn1cnc2cc(NCc3cccs3)ccc21	i
O=C1Nc2ccc(Br)cc2C(O)(C(=O)NC2CCCCCCC2)N1c1ccccc1 (stereo not given)	i
Cc1ccnc(NC(=O)CSc2cc(=O)n(C)c3ccccc23)c1	i
O=C(C1CC1)N1CCC(Cn2cc(-c3ccccn3)nn2)CC1	i
CCOC(=O)C1(CCOC)CCN(Cc2ccc(N(C)c3ccccc3)cc2)CC1	i
CN(C)c1ccc(C=C2c3cc([N+](=O)[O-])cc([N+](=O)[O-])c3-c3c2cc([N+](=O)[O-])cc3[N+](=O)[O-])cc1	42%*
CCCCS(=N)(=O)CCC(N)C(=O)O (stereo not given)	i
O=C(CCCOc1ccccc1)N1CCN(c2ccc([N+](=O)[O-])cc2)CC1	i
O=C(CSc1nnc(-c2ccncc2)n1Cc1ccco1)c1cccc([N+](=O)[O-])c1	i
Cc1ccc(C(=O)Nc2nc(-c3ccc(F)cc3)cs2)o1	i
O=C1c2ccccc2C(=O)C1c1cccc2c1CCCC2	i
COC(=O)c1ccc(C(=O)Nc2nc3ccc4sc(C)nc4c3s2)cc1	36%*
CC1(C)CC(=O)C2=C(C1)Nc1nc(SCCN3CCOCC3)[nH]c(=O)c1C2c1cccs1 (stereo not given)	i
SMILES	ST2 inh
NC(=O)[C@H](Cc1cccs1)NC(=O)C1=C[C@@H](NC(=O)c2ccc(F)c(Cl)c2)[C@@H](O)[C@H](O)C1	i
Cc1ccccc1C(=O)Nc1nnc(N=Cc2ccc(F)cc2)s1	i
COc1cccc(-c2cc(N3CCN(S(=O)(=O)c4c(C)noc4C)CC3)ncn2)c1	i
CCN1/C(=c2/sc3nc4ccccc4n3c2=O)Sc2ccc(OC)cc21	i
COc1cccc(C(=O)NC(c2ccco2)c2cc(Cl)c3cccnc3c2O)c1 (stereo not given)	i
CC1NC2(CCCCC2)CC(C)(C)c2ccccc21 (stereo not given)	i
O=[N+]([O-])c1cccc(C2Nc3ccccc3-c3nc4ccccc4n32)c1 (stereo not given)	i
CCOc1ccc2sc(C=NCc3ccco3)c(O)c2c1	31%*
CN(C)c1ccc(/C=C(\C#N)c2ccc([N+](=O)[O-])cc2)cc1	i
CCOC(=O)c1c(C)n(-c2ccc(OCC)cc2)c2ccc(OC(C)=O)cc12	i
CNC(=O)c1ccc(CNC(=O)c2cccc(-c3ccccc3OC)c2)o1	i
COc1cc(C(=O)Nc2ncccc2Cl)cc(OC)c1OC	i
O=C(COc1ccc([N+](=O)[O-])cc1)N(c1ccccc1)C1C=CS(=O)(=O)C1 (stereo not given)	i
CCN(CC)c1ccc(/C=C2\SC(=O)N(CC(=O)N3CCOCC3)C2=O)cc1	i
CCc1cc(N2CC[C@@H](N3CCC(O)CC3)[C@H](O)C2)nc(N2CCCCC2)n1	i
O=C(CN1C(=O)C2CCCCN2C(=O)c2ccccc21)NCc1ccc2c(c1)OCO2 (stereo not given)	i
CCCCNc1nc2c(c(=O)n(C)c(=O)n2C)n1Cc1cccc(Cl)c1	i
O=C1CCC(=O)NCCCCCN(O)C(=O)CCC(=O)NCCCCCN(O)C(=O)CCC(=O)NCCCCCN1	39%*
CC(O)C(O)[C@H]1CNc2nc(N)[nH]c(=O)c2N1 (stereo not given in full)	i
O=C(Nc1sc2c(c1C(=O)NCC1CCCO1)CCCC2)c1ccccc1Br (stereo not given)	i
C=CCn1cc(C(=O)NCC2CCCO2)c(=O)c2cc(S(=O)(=O)N3CCCCCC3)ccc21 (stereo not given)	i
O=c1cc2oc3cc(O)c(O)cc3c(-c3ccccc3)c-2cc1O	36%*
O=C1NC(=O)/C(=C/c2ccc([N+](=O)[O-])cc2)S1	i

Screening data (PubChem BioAssay)
